The structures appear in SMILES notation. The whole screen tested about 360,000 compounds, of which about 11,000 (3.1%) were called active. Not shown: some 2% with an inconclusive outcome. No stated cut-off is given here; in the data, active means fluorescence intensity above about 16000; inconclusive means no clear call, values can overlap the other calls; inactive means below that. The sample as a whole holds a higher share of actives than the screen did.

The test is described as follows: counter-screen for toxin protease inhibitors: compound fluorescence, primary screen, artefact control for toxin protease inhibitor project, biochemical, multiplex microsphere, HTS (AID 624483). The following applies: compound autofluorescence counterscreen, microsphere flow cytometry; stronger effect = higher value. Background: Counterscreens check selectivity or assay interference.
In the case of `CC1(C)C(C=C(Cl)Cl)C1C(=O)NC(O)C(=O)c1ccccc1` (stereo not given), the fluorescence intensity was 3770 (inactive).

As for `COc1ccc(-c2cc(NC=O)c3ncc(-c4cc(OC)c(OC)c(OC)c4)n3c2)c(OC)c1`, the fluorescence intensity is 3920 (inactive).

Turning to `COC(=O)c1ccc(Oc2nc(NC(C)C)nc(SC)n2)cc1`, the fluorescence intensity is 2470 (inactive).

Turning to `Clc1cccc(Cc2c(-c3cccc(Cl)c3)nc3ccc(Cl)cn23)c1`, the fluorescence intensity was 8680 (inactive).

Regarding `CNC(=O)c1ccsc1NC(=O)c1ccc(S(=O)(=O)N2CCOCC2)cc1`, the fluorescence intensity was 2470 (inactive).

In the case of `O=C(COc1ccc(Cl)cc1Cl)NCCCNC(=O)c1cnccn1`, the fluorescence intensity was 3160 (inactive).

In the case of `Cc1cc(C)cc(OCc2nnc(SCC(=O)OC3CCCCC3)o2)c1`, the fluorescence intensity is 19000 (active).

For `C=CCc1cccc2cc(C(=O)Nc3ccc(NC(C)=O)cc3)c(=O)oc12`, the fluorescence intensity was 4060 (inactive).

With `O=C(c1cc2ccccc2s1)N1CCN(c2ccccn2)CC1`, the fluorescence intensity was 5840 (inactive).

As for `Cc1cc(NC(=O)Nc2ccc(Cl)cc2)n(-c2ccccc2)n1`, the fluorescence intensity is 5820 (inactive).

`O=[N+]([O-])c1ccc(C=Nc2ccc(Cl)cc2Cl)s1`: the fluorescence intensity is 22300 (active).

Turning to `O=C(Nc1ccccc1)c1ccccc1NC(=O)C(F)(F)F`, the fluorescence intensity was 9920 (inactive).

In the case of `CCCCn1nnnc1C(c1cccc(OC)c1OC)N1CCN(C/C=C/c2ccccc2)CC1` (stereo not given), the fluorescence intensity is 5960 (inactive).

As to `Cc1cc(C)n(-c2c(F)c(F)c(COC(=O)c3ccccc3)c(F)c2F)n1`, the fluorescence intensity was 3060 (inactive).

Regarding `CCn1c(SCC(=O)Nc2cc(C)ccc2C)nnc1-c1cnccn1`, the fluorescence intensity was 4580 (inactive).

Consider `O=C1/C(=C/c2ccc3c(c2)OCO3)Oc2cc(OCC(=O)N3CC(O)C[C@H]3C(=O)O)ccc21` (stereo not given in full), for which the fluorescence intensity was 5670 (inactive).

As to `Cc1noc(C)c1C(=O)OCC(=O)/C=C1\N(C)c2ccccc2C1(C)C`, the fluorescence intensity is 23200 (active).

For the molecule `COc1ccccc1N1CCN(Cc2ccc(OC)c3ccccc23)CC1`, the fluorescence intensity is 21400 (active).

Consider `CC1(C(=O)NS(=O)(=O)c2cccc(F)c2)CCN1C(=O)c1cccc2ccccc12` (stereo not given), for which the fluorescence intensity is 2920 (inactive).

Turning to `Cc1ccc(S(=O)(=O)NCC(=O)N(CC(=O)NC2CCCCC2)Cc2ccco2)cc1`, the fluorescence intensity is 3490 (inactive).

Regarding `Cc1ccccc1CN1CCN(C(=O)c2cccc(F)c2)CC1`, the fluorescence intensity was 2980 (inactive).

As to `COc1ccccc1CNC(=O)c1cc(-c2cc(F)ccc2OC)n[nH]1`, the fluorescence intensity is 3700 (inactive).

With `O=C(c1cccc(F)c1)N1CCN(c2ccc([N+](=O)[O-])c3cccnc23)CC1`, the fluorescence intensity was 3360 (inactive).

With `Cc1ccc(S(=O)(=O)N2CCN(C(=O)Cc3sc(C)nc3-c3ccc(F)cc3)CC2)c(C)c1`, the fluorescence intensity was 5210 (inactive).

As to `CCOC(=O)c1ccc(-n2c(CCC(=O)O)ccc2-c2ccccc2)cc1`, the fluorescence intensity is 3600 (inactive).

In the case of `Cc1ccccc1CS(=O)(=O)CC1(O)CCN(C(=O)c2cccc(C(F)(F)F)c2)CC1`, the fluorescence intensity was 20100 (active).

With `CCOc1ccc2[nH]c(=S)sc2c1`, the fluorescence intensity was 5910 (inactive).

Turning to `O=CNc1cc(-c2ccc(C(=O)N3CCOCC3)cc2)cn2c(-c3ccc(F)cc3)cnc12`, the fluorescence intensity was 4100 (inactive).

Turning to `COc1cc(/C=N\NC(=O)c2nonc2N)c(OC)cc1Br`, the fluorescence intensity was 2500 (inactive).

In the case of `CCCOc1ccc(F)cc1-c1cc(C(=O)NCc2ccc(F)cc2)[nH]n1`, the fluorescence intensity was 3970 (inactive).

With `CCn1c(=O)cc(OCC(=O)NCCCN2CCN(c3cccc(Cl)c3)CC2)c2ccccc21`, the fluorescence intensity is 20500 (active).

Regarding `CN1C(=O)[C@H]2[C@@H](/C=C/c3ccccc3)N3C(=O)CN(Cc4ccc(-c5ccccc5)cc4)C(=O)[C@@]3(C)[C@H]2C1=O`, the fluorescence intensity was 3800 (inactive).

Take `COc1ccc(CCNC(=O)c2c(C)nn(-c3ccccc3)c2Cl)cc1`: the fluorescence intensity is 5520 (inactive).

For `CS(=O)(=O)N(CC(=O)N1CCOCC1)c1cccc(Cl)c1Cl`, the fluorescence intensity is 4130 (inactive).

On to `Fc1ccc2nc(-c3ccccc3)nc(SCc3nnc(-c4ccccc4)o3)c2c1`, for which the fluorescence intensity was 4280 (inactive).

As for `NC(=O)Cc1ccc2sc(-c3ccccc3)nc2c1`, the fluorescence intensity was 2610 (inactive).

Consider `Nn1c(Cc2cccc3ccccc23)nnc1SCC(=O)N1CC(=O)Nc2ccccc21`, for which the fluorescence intensity is 3230 (inactive).

As for `Nc1nc(SCc2cccc(Br)c2)n[nH]1`, the fluorescence intensity is 3680 (inactive).

Turning to `CCOC(=O)C1CCCN(C(=O)c2cc(-c3cccs3)oc2C)CC1` (stereo not given), the fluorescence intensity is 2870 (inactive).

As to `Cc1cccc(N)c1SC1CCCCC1O` (stereo not given), the fluorescence intensity was 2470 (inactive).

With `COc1ccc(C2C(C#N)=C(N)Oc3cc(N)ccc32)cc1OC` (stereo not given), the fluorescence intensity is 23300 (active).

With `Cc1cc2c(c(=O)n1Cc1ccco1)C(c1ccccc1)C(C#N)=C(N)O2` (stereo not given), the fluorescence intensity was 23400 (active).

For `CC(=O)Nc1cccc(-c2cc3nc(NCc4cccnc4)n(C)c(=O)c3s2)c1`, the fluorescence intensity was 3710 (inactive).

With `O=C1CC2(CC(c3ccc(Cl)cc3)=NO2)C(=O)N1c1ccccc1` (stereo not given), the fluorescence intensity is 5420 (inactive).

Regarding `CCc1nnc(NS(=O)(=O)c2ccc(NC(=S)NC(=O)c3cccs3)cc2)s1`, the fluorescence intensity was 3630 (inactive).

Turning to `S=C1SCN(CCN2CCOCC2)CN1Cc1ccccc1`, the fluorescence intensity is 24500 (active).

Consider `Cc1nnc(Sc2nc3c(c(=O)[nH]c(=O)n3C)n2Cc2ccccc2)s1`, for which the fluorescence intensity was 5620 (inactive).

Regarding `CS(=O)(=O)c1cccc(-c2ccc3nncn3c2)c1`, the fluorescence intensity is 3880 (inactive).

As for `COc1cc(/C=C/C(=O)OCC(=O)NCCCc2ccccc2)ccc1O`, the fluorescence intensity was 5380 (inactive).

For the molecule `CC(C)CC(NC(=O)C1CCCN1C(=O)[C@@H](C)NC(=O)OCc1ccccc1)C(=O)NCC(N)=O` (stereo not given in full), the fluorescence intensity was 3990 (inactive).

In the case of `COc1ccc2oc(N)nc2c1`, the fluorescence intensity is 2890 (inactive).

Take `CCCNC(=O)C1(C)CCN(Cc2csc(-c3ccc(Cl)cc3)n2)C1` (stereo not given): the fluorescence intensity is 3720 (inactive).

In the case of `CC(OC(=O)CNC(=O)c1ccco1)C(=O)Nc1ccc(Cl)cn1` (stereo not given), the fluorescence intensity is 4920 (inactive).

In the case of `CSc1nc(-c2ccco2)nn1C(=O)CCc1ccccc1`, the fluorescence intensity is 22700 (active).

Take `COc1ccc(-c2coc3c(C(=O)NC(C)C)cccc23)c(C)c1`: the fluorescence intensity is 3850 (inactive).

On to `CCOC(=O)c1ccn(S(=O)(=O)c2ccc(C)cc2)c1-c1ccccc1`, for which the fluorescence intensity was 5920 (inactive).

`CC1=C(C(=O)Nc2ccc(Cl)cc2)C(c2ccco2)NC(=O)N1` (stereo not given): the fluorescence intensity was 21000 (active).

In the case of `CN(C)c1nc(N)nc(CSc2nnnn2-c2cccc3ccccc23)n1`, the fluorescence intensity was 16800 (active).

As to `C#Cc1cc(N2CCN(C(=O)c3ccoc3)CC2)n2nc(-c3cccc(Cl)c3)cc2n1`, the fluorescence intensity is 4220 (inactive).

For the molecule `Cc1cc(C)cc(OCC(=O)Nc2cc(NC(=O)COc3cc(C)cc(C)c3)cc(C(=O)O)c2)c1`, the fluorescence intensity was 3790 (inactive).

Regarding `CCCCc1c(O)nc2n(c1=O)CCS2`, the fluorescence intensity was 22100 (active).

Consider `Cc1ccccc1N1CCN(CC(=O)NCc2ccc(Cl)cc2)CC1`, for which the fluorescence intensity is 4200 (inactive).

Consider `CC1(C(=O)Nc2cccc3cccnc23)CCN1C(=O)CCC1CCCC1` (stereo not given), for which the fluorescence intensity is 3540 (inactive).

As for `O=C(NC1CCCC1)C(c1ccco1)N(C(=O)c1csnn1)c1ccccc1` (stereo not given), the fluorescence intensity is 3410 (inactive).

As to `C=C(C)C1CC=C(C)/C(=N\NC(=O)CNc2ccccc2OC)C1` (stereo not given), the fluorescence intensity is 2580 (inactive).

With `CCOC(=O)C1CCN(C(=O)Cc2c(C(=O)O)[nH]c3ccccc23)CC1`, the fluorescence intensity was 24500 (active).

Regarding `CC(=O)N1CCC(N(C(=O)Nc2ccc(Cl)cc2)C(C)C)CC1`, the fluorescence intensity was 4610 (inactive).

With `C=CCNC(=O)c1cc2nc(C3CC3)cc(C(F)F)n2n1`, the fluorescence intensity is 17500 (active).

With `CC(=O)Nc1cccc(NC(=O)CSc2nccn2Cc2ccc(F)cc2)c1`, the fluorescence intensity is 6150 (inactive).

For the molecule `Cc1scc(C(=O)NNC(=S)NCC(C)C)c1C`, the fluorescence intensity is 2420 (inactive).

`O=C(Nc1sc2c(c1-c1nc3ccccc3[nH]1)CCCC2)C1CC1`: the fluorescence intensity was 3170 (inactive).

On to `CCc1nc2ccccc2c(C(=O)NCc2ccc(OC)cc2)c1C`, for which the fluorescence intensity was 4980 (inactive).

`COCCNS(=O)(=O)c1cc(Br)ccc1OC`: the fluorescence intensity is 24900 (active).

With `O=C(Cc1cccs1)N1CCCC(c2nc(-c3ccc(S(=O)(=O)N4CCCC4)cc3)no2)C1` (stereo not given), the fluorescence intensity was 16600 (active).

Regarding `Cc1ccnc2nc(C(=O)Nc3nnc(-c4ccccc4)o3)nn12`, the fluorescence intensity is 4840 (inactive).

As for `CCc1nc2ccc(C(=O)NC3CCN(Cc4ccccc4)CC3)cn2c1N(C)CCN1CCOCC1`, the fluorescence intensity is 3530 (inactive).

Turning to `CC(=O)NS(=O)(=O)c1ccccc1`, the fluorescence intensity was 6630 (inactive).

For the molecule `O=C(Nc1ccc(OCCO)cc1)c1csc([C@H]2C[C@H](O)[C@@H](CO)O2)n1`, the fluorescence intensity is 4100 (inactive).

As to `O=C1C(=O)N(c2ccccc2)c2ccccc21`, the fluorescence intensity was 22200 (active).

With `CC1(C(=O)NCc2ccc3c(c2)OCO3)CCN1CCc1ccccc1` (stereo not given), the fluorescence intensity was 3940 (inactive).

`C[C@H]1COc2cc(N3CCSCC3)ccc2S(=O)(=O)N1`: the fluorescence intensity was 5560 (inactive).

For the molecule `CCOc1ccc(/C=C(/C#N)c2nnc(N3CCOCC3)n2-c2ccccc2)cc1OC`, the fluorescence intensity is 3950 (inactive).

In the case of `Cc1ccn(CC(=O)N2N=C(C(F)F)CC2(O)C(F)F)n1` (stereo not given), the fluorescence intensity is 2400 (inactive).

Regarding `CCc1nc2c(OCCOc3ccccc3)cccn2c1N(C)C(=O)c1ccc(OC)cc1`, the fluorescence intensity was 3960 (inactive).

As to `CSCCC(c1nnnn1Cc1ccccc1)N1CCN(C/C=C/c2ccccc2)CC1` (stereo not given), the fluorescence intensity was 6070 (inactive).

As to `O=C(/C=C/[C@H]1O[C@@H](n2ccc(=O)[nH]c2=O)[C@H](O)[C@@H]1O)NCc1ccccn1`, the fluorescence intensity is 4540 (inactive).

Take `CN(C)CCCOc1ccc(-c2ccc3nccn3c2)cn1`: the fluorescence intensity is 3380 (inactive).

As for `CCOc1ccc(CCN2C(=O)C(=O)N([C@@H](Cc3ccc(O)cc3)CN3CCC[C@H]3CN3C(=O)C(=O)NC[C@@H]3CC(C)C)C[C@@H]2Cc2ccccc2)cc1`, the fluorescence intensity is 4410 (inactive).

Consider `Cc1ccc(CCNC(=O)C2CCN(S(=O)(=O)N3CCCC3)CC2)cc1`, for which the fluorescence intensity was 9470 (inactive).

As to `COc1ccc(CCn2c(O)c(C=NCCCn3ccnc3)c(=O)[nH]c2=O)cc1OC`, the fluorescence intensity is 22700 (active).

On to `COCCCNC(=O)c1ccc(-c2c(C)noc2C)c2ccoc12`, for which the fluorescence intensity is 3520 (inactive).

As to `CC(NC(=O)Nc1ccc2c(c1)OCO2)c1ccncc1` (stereo not given), the fluorescence intensity is 2060 (inactive).

Consider `O=S(=O)(NC1CCCCC1N1CCCCC1)c1ccc(Cl)cc1` (stereo not given), for which the fluorescence intensity is 5790 (inactive).

Regarding `CCOc1ccc(S(=O)(=O)N2CCCCCC2)c2ccccc12`, the fluorescence intensity was 16700 (active).

Regarding `Cc1ccc(Cn2c(=N)c(S(=O)(=O)c3ccc(C)cc3)cc3c(=O)n4ccccc4nc32)cc1`, the fluorescence intensity was 4390 (inactive).

The values above are taken from PubChem BioAssay AID624483 (NMMLSC, 2012).
